Screening data deposited in PubChem by National Center for Advancing Translational Sciences (NCATS).
The list is not random: actives were taken first. Their share in the collection is about 12%.
Shiga toxin inh = A qHTS for Small Molecule Inhibitors of Shiga Toxin. Vero cells, Shiga toxin protein synthesis inhibition reporter. inhibition, % at 38.7 µM. 290,000 compounds, 9.2% hits. AID 2315, 2010; in the data active means inhibition mostly above about 28%, no sharp cut-off; inactive means mostly below about 43%; further: 0% is about no effect
Marburg entry inh = qHTS for inhibitors of binding or entry into cells for Marburg Virus; AID 540276, 2011; Potency, µM (highest dose often 37.8 µM), for inactives: at the top dose activity change, negative = inhibition, most hits filed as inhibitors; 300,000 compounds, 1.8% hits; Marburg virus pseudotyped entry inhibition, cell reporter; calls by dose curve; tested in HEK293 cells; further: potency means the concentration at half of the fitted maximal effect; on the % scale 0 is the no-effect control and ±100 the full control effect
LASV entry inh = qHTS for Inhibitors of binding or entry into cells for Lassa Virus; 300,000 compounds, 1.2% hits; Potency, µM (top dose mostly 37.9 µM), for inactives: top-dose activity change, negative = inhibition, hits mostly inhibitors; Lassa virus pseudotype entry inhibition, cell reporter; calls by dose curve; tested in HEK293 cells; further: potency means the concentration at half of the fitted maximal effect; on the % scale 0 is the no-effect control and ±100 the full control effect; nearly all actives have a fitted effect of over 50% in size
CHX counter = Cycloheximide Counterscreen for Small Molecule Inhibitors of Shiga Toxin; cell reporter, cycloheximide protein synthesis inhibition counterscreen; max response, %; 300,000 compounds, 12% hits; AID 2314, 2010; in the data active means max response mostly above about 13%, no sharp cut-off; inactive means mostly below about 14%; further: read at 38.3 µM for the half of the compounds with a filed dose; 0% is about no effect
Active calls of the source: *; u = inconclusive; x = not tested or not shown; + = active, no number; ! = repeats disagree; [ ] = another dose, or the depositor's remark.

SMILES	Shiga toxin inh	Marburg entry inh	LASV entry inh	CHX counter
Cc1cccc(NC(=O)Nc2cnccn2)c1C	-11.2	x	x	6.2
COCCCN(C(=O)c1cc(-c2ccco2)nc2ccccc12)c1c(N)n(Cc2ccccc2)c(=O)[nH]c1=O	x	-13.1%	5.1%	x
CC1CCC(NC(=O)Cn2ncc3ccccc32)CC1 (stereo not given)	+	-1.1%	x	18.2*
Cc1[nH]n(-c2ccccc2)c(=O)c1/C=C1/C=c2ccccc2=N1	17.2	u	5.7%	17.2*
CC(=O)N1CCN(c2ccc(NC(=S)NC(=O)c3ccccc3)cc2)CC1	-2.0	u	-0.2%	-2.7
O=C(Cc1cccs1)NCc1ccccc1F	52.4*	u	-17.4%	18.3*
O=C(NCCNCc1cccs1)c1ccccc1F	-6.4	0.6%	-15.5%	8.3
O=C(OCc1nc2ccccc2s1)c1ccc([N+](=O)[O-])o1	1.3	-0.7%[46.1 µM]	x	6.6
Cc1sc2c(c1C)C(=O)NC(c1cccc(O)c1)N2 (stereo not given)	35.4	x	x	26.9*
COc1ccc(NC(=O)CSc2oc(-c3cccs3)nc2S(=O)(=O)c2ccc(Br)cc2)c(OC)c1	x	u	-1.3%[46.1 µM]	x
OCCN(CCO)CC(O)CN1c2ccccc2Sc2ccccc21 (stereo not given)	-7.9	0.0%	x	-5.1
CSc1nc2sc3c(c2c(=O)[nH]1)CC[C@@H](C)C3	x	22.7%	x	x
Cc1c(NC(=O)c2cccs2)cccc1-c1nc2cc(Cl)ccc2o1	x	-14.0%[46.1 µM]	13.0%[46.1 µM]	x
Cc1ccc(/C=C/C(=O)NCCCc2ccccc2)cc1	13.7	7.6%	10.0%	19.5*
O=C(CSc1nc2c(oc3ccccc32)c(=O)n1-c1ccccc1)Nc1ccc(F)c(Cl)c1	x	-17.3%[46.1 µM]	x	x
Cc1ccccc1C(=O)O/N=C(\N)Cc1cccs1	95.0*	u	8.5%[46.1 µM]	87.6*
O=C(Nc1cccc(-c2nc3ncccc3o2)c1)c1sc2ccccc2c1Cl	-8.6	u	u	-2.3
O=C(NC(=S)N1CCN(c2ccccn2)CC1)c1ccco1	36.4	x	x	18.4*
O=C(NCCc1ccccc1)c1cc(S(=O)(=O)N2CCOCC2)ccc1F	45.2	1.4%	1.0%	18.9*
COc1ccc(NC(=O)CC2C(=O)N(c3cccc(OC)c3)C(=O)N2Cc2ccc3c(c2)OCO3)cc1 (stereo not given)	x	-26.9%[46.1 µM]	u	x
Cc1cc(C(=O)CNCc2ccco2)c(C)n1-c1ccc(F)cc1	73.8*	u	-11.5%	38.1*
O=C(NC1CCCCC1)c1cc2cc(Br)ccc2o1	75.7*	u	u	58.3*
Cc1nnc(N2CCN(C(=O)Nc3cccc(C(F)(F)F)c3)CC2)c2nn(-c3ccccc3)c(C)c12	x	x	-16.8%[46.1 µM]	x
CC(C)=N/N=c1\scc(C)n1Cc1ccco1	-3.8	5.0%[46.1 µM]	-1.9%	-2.1
Cc1cc(C)c2c(n1)SCCN2C(=O)Nc1ccc(C(=O)Nc2cc(Cl)ccc2C)cc1	x	x	-0.6%[46.1 µM]	x
SMILES	Shiga toxin inh	Marburg entry inh	LASV entry inh	CHX counter
CCCS(=O)(=O)N1CCC(Cc2ccc(OC)cc2)(C(=O)OCC)CC1	19.0	x	x	19.8*
Oc1c(Br)cc(C=Nc2ccc3nc(-c4ccccc4)[nH]c3c2)c(O)c1Br	75.0*	u	-27.3%[46.1 µM]	51.9*
O=Cc1ccc(C(=O)OCC(=O)Nc2ccc(F)cc2F)cc1	31.1	5.0%[46.1 µM]	-7.9%	-5.1
O=C(O)c1ccccc1SCc1cn2ccccc2n1	6.9	6.2%	15.0%	3.8
Cc1c(CNC(C)CCc2ccccc2)c(C(=O)O)c(C)n1Cc1ccc(F)cc1Cl (stereo not given)	x	u	-10.4%[46.1 µM]	x
O=C(COc1ccccc1)NNc1c2ccccc2nc2ccccc12	8.7	11.2µM*	u	6.9
CCOc1ccc(NC(=O)Cn2ncc3ccccc32)cc1	73.7*	x	x	38.0*
CCOC(=O)CC1(NC(=O)C2CCC(=O)N(C3CC3)C2)CCCCC1 (stereo not given)	14.1	x	x	1.2
Cc1ccccc1/C=N\NC(=O)c1ccccc1-n1cccc1	29.1	7.7%[14.2 µM]	12.6%	9.9
COc1ccc2nc3c(nc2c1)CCCC3	30.9	1.9%	19.8%	33.2*
COc1c(OC(C)=O)ccc(/C=C/c2ccc3ccccc3n2)c1[N+](=O)[O-]	98.8*	-25.9%	u	28.7*
CCCCN1C2CCCC1CC(NC(=O)c1ccccc1Cl)C2 (stereo not given)	-9.7	x	x	-2.2
O=C(Nc1ccccc1F)C(c1ccccc1)c1ccccc1	x	u	31.4%	x
Cc1cccc(N/N=C(\C(N)=O)C2=NC(C)(C)Cc3ccccc32)c1	-1.9	u	6.31µM*	-2.1
Cc1cc(C)n2c(nc3ccccc32)c1C(=O)NCc1ccccc1	19.1	-9.5%	-0.3%	-3.1
CC(=O)C1CCCN(C(=O)c2ccc3nc(Cc4cccc(Cl)c4)oc3c2)C1 (stereo not given)	16.8	-14.6%	u	12.9*
CCCC(=O)N1CCN(c2nc3ccc(Br)cc3s2)CC1	46.4*	x	x	43.9*
COC(=O)c1ccc(C2N=C(c3cccs3)CC(c3ccccc3O)N2)cc1 (stereo not given)	100.0*	4.4%[46.1 µM]	13.4%	38.1*
COc1ccc(-c2nnc(SCC(=O)Nc3nc4ccccc4s3)n2C)cc1	-12.7	-2.4%	-11.6%	1.5
COc1ccc2nc3oc(C(=O)N4CCC(C(N)=O)CC4)cc3cc2c1	33.5	1.6%	10.4%	11.3
O=C(Cc1cccs1)NCc1ccncc1	-16.3	18.9%	1.1%	3.9
CCCc1cc(-c2ccc(O)c(OCC)c2)c(C#N)c(N)n1	-3.6	-11.6%	10.2%	9.1
O=C(c1cc(-c2cccc(Cl)c2)on1)N1CCCCCC1	116.5*	-16.3%[46.1 µM]	u	26.6*
CCN1CCN(c2csc3ccc(Br)cc3c2=O)CC1	x	x	21.1%[46.1 µM]	x
CC(C)N(Cc1ccccc1)C(=O)CCc1ccccc1	3.9	-12.6%[46.1 µM]	26.5%[46.1 µM]	-0.8
SMILES	Shiga toxin inh	Marburg entry inh	LASV entry inh	CHX counter
COc1cc2oc(=O)c(CC(=O)NCCc3ccccc3)c(C)c2cc1Cl	x	5.1%[46.1 µM]	14.0%[46.1 µM]	x
CCCCC(=O)N1CCN(c2nc3ccc(Br)cc3s2)CC1	45.0*	-0.2%[46.1 µM]	u	25.7*
CCc1ccc2[nH]c3nc(N/N=C/c4ccc(O)cc4O)nnc3c2c1	x	3.55µM*	u	-1.6
COc1ccccc1C(=O)NCCC(=O)NC(C)c1ccc(-n2ccnc2)cc1 (stereo not given)	x	18.0%	4.7%	x
CC1Oc2ccccc2C=C1/C=N/Nc1ccc(C(=O)O)cc1 (stereo not given)	69.9*	x	x	33.2*
CC1(C)Cc2nc3nc(SCC(=O)NCCc4ccccc4)n(-c4ccccc4)c(=O)c3cc2CO1	-26.4	13.4%	-9.3%	8.0
O=C(N/N=C/C=C/c1ccccc1[N+](=O)[O-])c1cc(-c2ccccc2)n[nH]1	22.2	-12.4%	-4.1%	0.9
CC(C)CC(=O)Nc1ccc(-c2nc3ccccc3c(=O)[nH]2)cc1	73.3*	u	u	31.8*
O=C(CSc1nnc2ccccn12)Nc1nsc(-c2ccccc2)n1	20.9	2.0%	6.3%	18.5*
COc1ccc(NC(=O)c2ccc(COc3ccccc3)o2)c(OC)c1	-5.1	x	x	3.4
Cc1cc(C(=O)NC2CCCCC2)c(C)n1-c1ccc(F)cc1	77.2*	u	u	46.1*
CC(c1ccco1)N(C(=O)COc1ccc(Cl)cc1)c1ccccn1 (stereo not given)	134.6*	u	-6.0%	39.1*
Cc1ccc(O)c(NC(=O)C2CCCN2C(=O)OCc2ccccc2)c1 (stereo not given)	-5.2	19.6%[46.1 µM]	-6.2%[46.1 µM]	3.2
Cc1nnc(C)c2c(C)n(Cc3ccc4c(c3)OCO4)c(C)c12	-0.5	-9.9%	-2.3%	-1.4
COc1ccc2cc(C(=O)NCc3ccco3)c(=Nc3ccc(C(=O)O)cc3)oc2c1	112.1*	-11.8%	18.1%	54.9*
NC(=S)c1ncc(C(F)(F)F)cc1Cl	-7.4	15.9%	0.1%	0.2
